Test results taken from PubChem BioAssay AID2782 (National Center for Advancing Translational Sciences (NCATS), 2010).
Records with an inconclusive call do not appear. Activity calls are given as the source filed them. Calls come from the whole dose curve; as a rule, active = well fitted inhibition curve with a large enough effect in the polarisation, with a control signal flat (not every such curve was filed as active); inconclusive = small, poorly fitted or top-dose-only effect, or effect the other way, or a change in a side signal; inactive = no such curve, though single readings can be large or run the other way; the % refers to the polarisation.

Experiment: Confirmation of Inhibitors Targeting the Menin-MLL Interaction in MLL Related Leukemias: Competition With Texas Red Labeled MLL-derived Mutant Peptide
Settings: fluorescence polarization, Texas Red MLL peptide displacement; series mostly up to 94.6 µM
From the text: qHTS Assay for Inhibitors Targeting the Menin-MLL Interaction in MLL Related Leukemias
NIH Chemical Genomics Center [NCGC]
NIH Molecular Libraries Probe Centers Network [MLPCN]
Assay Submitter (PI): Jolanta Grembecka, Tomasz Cierpicki, University of Virginia
Translocations of the MLL (Mixed Lineage Leukemia) gene are frequently found in human leukemias affecting both children and adults. Fusion of MLL to one of more than 60 genes results in generation of oncogenic proteins upregulating Hox genes, which are vital to blood cell development. Patients harboring fusion of the MLL gene suffer from aggressive leukemias and respond poorly to available therapies. All of the oncogenic fusion proteins have a preserved N-terminal fragment of MLL that has been identified to interact with menin. It has been recently discovered that association with menin is critical to the leukemogenic activity of the MLL fusion oncoproteins. Selective targeting of the menin-MLL interaction could provide an attractive therapeutic approach to develop novel drugs for MLL-related leukemias. Small molecules blocking the menin-MLL interaction should reverse the oncogenic potential of MLL fusion proteins.
We have developed and optimized a fluorescence polarization-based assay for the identification of Menin-MLL inhibitors. The assay was run employing two different MLL-derived peptides. The present assay uses a 12 amino acid peptide labeled with fluorescein at its N-terminus. This peptide consists of the menin high affinity binding motif from MLL and is potently bound by menin. Another peptide with a mutated sequence, labeled with Texas Red, was used in parallel as a less stringent screen for inhibitors.
The present assay was run to confirm the activity of hits from the primary screen using the peptide with a mutated sequence, labeled with Texas Red.
The Menin protein, the MLL-wild type (w.t.) derived peptide (N-terminal 12 amino acids), the MLL-derived peptide labeled with Texas Red and the MLL-w.t. peptide labeled with Fluorescein were kindly supplied by laboratory of Dr. Jolanta Grembecka, University of Virginia. All protein and peptide solutions were stored in single use aliquots at -80C. The Eu3+ Cyrptate-conjugated mouse monoclonal antibody anti-6 Histidine (Eu3+-AB) and the Streptavidin-XL665 conjugate (XL665) were purchased from Cisbio International (Bedford, MA). All antibody and XL665 conjugate solution stocks were stored in single use aliquots at -20C. The Buffer components for all assays were purchased from Sigma-Aldrich (St. Louis, MO) and Invitrogen (Carlsbad, CA).
1. FP reaction buffer: 50 mM Tris-HCl pH 7.5, 50 mM NaCl, 1mM DTT.
Before use, 0.05% BSA is added.
2. Menin protein, MLL-w.t. labeled with fluorescein, MLL-mutant peptide labeled with texas red.
Stored in singe use aliquots at -80C.
3. MLL-w.t. unlabeled peptide as positive control: 10 uM final in FP buffer.
1. Prepare Menin at 200 nM, MLL-w.t.-fluorescein at 25 nM, and MLL-mutant-texas red at 50 nM mixture in FP buffer.
2. Prepare Menin at 200 nM, MLL-w.t.-fluorescein at 25 nM, MLL-mutant-texas red at 50 nM, and 10 uM MLL-w.t. unlabeled mixture in FP buffer.
3. Prepare MLL-w.t.-fluorescein at 25 nM and MLL-mutant-texas red at 50 nM mixture in FP buffer.
3. Dispense 4 ul per well of reagent in step 1 in columns 2, 4 - 48 in a black 1536 well plate, dispense 4 ul per well of reagents from steps 2 and 3 in columns 1 and 3 respectively. Incubate plate at ambient for 15 minutes.
4. Transfer 23 nl per well of compound to plate and incubate at ambient for 1 hr.
5. Read fluorescence polarization for each label using the PerkinElmer Envision.
Envision protocol for fluorescein: FITC FP Dual Enh Mirror, Excitation filter 480, Emission filter (1) P-pol 535, Emission filter (2) S-pol 535
Envision protocol for texas red: FP Dual Enh Mirror, Excitation filter 555, Emission filter (1) P-pol 632, Emission filter (2) S-pol 632
Potency is the fitted concentration of half-maximal effect.

Potency, inactive:
O=C(Nc1ccc2c(c1)OCO2)c1ccccc1, CCOC(=O)N1CCN(C(=O)c2oc3ccc(S(=O)(=O)N(CC)CC)cc3c2C)CC1, COc1ccccc1/C=N/n1c(N)c(S(=O)(=O)c2cccs2)c2nc3ccccc3nc21, OC(c1ccccn1)(c1ccccn1)c1ccccn1, Cc1ccc(C#CC(C)(O)C(C)(C)C)cn1 (stereo not given), CC(CC(=O)Nc1nc2ccccc2[nH]1)n1ccnc1 (stereo not given), O=C(/C=C/c1ccccc1)c1cccs1, CCN1C(=O)[C@@H]2C(C(=O)c3cnccn3)=NN[C@@H]2C1=O, CCOC(=O)Cn1c2ccccc2n2nc(CCC(=O)O)c(=O)nc12, Cc1ccc(S(=O)(=O)c2cc(OC(=O)c3ccco3)ccc2OC(=O)c2ccco2)cc1, CCCCC(=O)NC(=S)Nc1nnn(CCC)n1, CCc1nnc(NC(=O)C2(C)COC(c3ccc(OC)cc3)OC2)s1 (stereo not given), CCCc1cc(=O)oc2c3c(c(Cl)cc12)OCN(CCCO)C3, O=C(C1=C(O)C(=O)N(CCN2CCOCC2)C1c1cccc(Br)c1)c1cccs1 (stereo not given), O=S(=O)(Nc1cccc(-c2cn3cccnc3n2)c1)c1ccccc1, CC1CN(c2c3c(nc4ncnn24)CCCC3)CC(C)O1 (stereo not given), CCCNC(=O)c1ccc2c(=O)c(O)c(C)[nH]c2c1, Cc1c(C(=O)OCC(=O)Nc2ccc(S(N)(=O)=O)cc2)oc2c1ccc1ccccc12, COCC(=O)Nc1cccc2ccccc12, CC(C)Cc1cc(C(=O)NCCCN2CCOCC2)no1, O=C(N1CCOCC1)N1CCN(S(=O)(=O)c2ccc(Cl)cc2)CC1, C/C(=N\NC(=O)c1nnn(-c2nonc2N)c1C)c1ccc(-c2ccccc2)cc1, CCCCCC1CCC(C(=O)NCCN2CCOCC2)CC1 (stereo not given), Cn1c(=O)[nH]c(=O)c2c1nc(Br)n2CCSc1nc2ccccc2o1, CCN1CCN(CC(=O)Nc2ccc(C(C)=O)cc2)CC1, Cc1ccc(C(=O)Sc2cccccc2=O)cc1, COc1ccc(C)cc1N(C(=O)c1snc(C(N)=O)c1N)C(C(=O)NC1CCCC1)c1ccc(F)cc1 (stereo not given), CCCC(=O)Nc1cccc(NC(=O)c2ccc([N+](=O)[O-])cc2Cl)c1, CN1C[C@@H]2C[C@H]1CN2c1cc2c(cc1F)c(=O)c(C(=O)O)cn2C1CC1, COc1ccc(/C=C(\C#N)C(=O)NCc2ccccc2)cc1, COC(=O)c1cc(CNC(=O)CCCSc2ccccc2)ccc1OC, CC(c1cc2ccccc2s1)N(O)C(N)=O (stereo not given)

Potency, active:
CC1(C)CN=C(N2CCN(c3ncnc4sc5c(c34)CCCC5)CC2)S1 14.2 µM, COc1ccc(-c2csc(NC(=S)NC(=O)/C=C/c3ccc(C(C)C)cc3)n2)cc1OC 17.8 µM, CCC[n+]1c2ccccc2cc2ccccc21 31.7 µM, C[C@H](NC(=O)c1cc2c(cn1)[nH]c1ccccc12)C(=O)O 56.4 µM, Cc1ccccc1-c1cncnc1NC1CCNCC1 126 µM, COc1ccccc1NS(=O)(=O)c1cc(N2Cc3ccccc3C2=N)ccc1N1CCOCC1 50.1 µM, CCC(C)CCCCC(=O)N[C@@H](CCN)C(=O)N[C@H](C(=O)N[C@@H](CCN)C(=O)N[C@H]1CCNC(=O)C([C@@H](C)O)NC(=O)[C@@H](CCN)NC(=O)[C@H](CCN)NC(=O)[C@H](CC(C)C)NC(=O)[C@@H](CC(C)C)NC(=O)[C@H](CCN)NC1=O)[C@@H](C)O (stereo not given in full) 7.94 µM, CC(=O)NC1C(=O)N(CCN2CCOCC2)c2ccc(C)cc21 (stereo not given) 71 µM
